In PubChem BioAssay AID1347171 (National Center for Advancing Translational Sciences (NCATS), 2019):
Results filed as inconclusive are left out. Unmarked numbers belong to inactive results. Calls of active or inactive are those of the source. Calls follow the shape of the dose curve; as a rule, active = well fitted inhibition curve with a large enough effect; inconclusive = small, poorly fitted or top-dose-only effect; inactive = no such curve, though single readings can be large or run the other way.

Assay: Orthogonal mCherry assay for qRT-PCR qHTS of selected Zika virus inhibitors
Conditions: Vero cells, ZIKV-mCherry infection imaging, 48-72 h; series mostly up to 32.6 µM; activity change, negative = inhibition: at the top concentration
Text: Description: Assay Submitters (PI): Avindra Nath, Ph.D., National Institute of Neurological Disorders and Stroke (NINDS), Bethesda, MD Radhakrishnan Padmanabhan, Ph.D., Georgetown University (GU), Washington D.C. Zika Virus causes congenital defects, including microcephaly and is associated with Guillain-Barre syndrome, eningoencephalitis and myelitis in infected adult. […] Using a target-based approach, we hope to establish a screening paradigm to uncover novel, cell-active NS2B-NS3 protease (Zika Virus) specific inhibitors from NCATS' collection of small molecules using qHTS. […] Four assay panel was created to identify potential Zika Virus inhibitors. Namely, (1) GU unlinked NS2B-NS3 AMC tagged protease qHTS, (2) GU unlinked NS2B-NS3 Rhodamine tagged protease qHTS, (3) NINDS linked NS2B-NS3 AMC tagged protease qHTS, (4) NINDS linked NS2B-NS3 Rhodamine tagged protease qHTS. Inhibitors of the Zika virus primary screens are confirmed using qRT-PCR secondary assays, mCherry orthogonal assay, and Vero cells viability counterscreen. Early Translation Branch (ETB) National Center for Advancing Translational Sciences (NCATS), Rockville, MD National Institute of Health (NIH), Bethesda, Maryland
384 well ZIKV-mCherry Assay: We have developed a new orthogonal imaging assay in 384-well plate format, which uses recombinant virus ZIKV-mCherry in Vero cells. Briefly, 30 microL of Vero cells derived from a green monkey cell line, were dispensed by Multidrop Dispenser into a clear solid bottom black 384 well plate (ultracarrier, Perkin Elmer LifeSciences) at a concentration of 5,000 cells per well. The plate was incubated overnight in a CO2 incubator at 37 degrees C. Compounds were delivered as a 126 nL DMSO solution by Kalypsys pintool transfer. Following compound transfer, 10 microL of ZIKV-mCherry was added at an MOI of 1 and incubated in a CO2 incubator for 48-72 hrs at 37 degrees C. After sufficient incubation of infected cells in test plates, 8 microL of 32% PFA was dispensed into assay plates to fix cells and incubated for 20 min at room temperature. Plates were washed 3 times with PBS using BioTek EL406 microplate washer/dispenser. After washing, 30 microL of PBS with 0.01% TX-100 containing Hoechst dye was dispensed into the each well of the plates for nuclear staining. 384-well plates were imaged on an automated, widefield high content imager (INCell 2200, GE Healthcare) using a 10x/0.45 NA lens and standard DAPI (nuclear stain) and mCherry (cy5) excitation and emission filters. The TIFFs were quantitated using the canned Multi Target Analysis protocol (GE Investigator Workstation software v3.7.2). Briefly, nuclei from the DAPI channel were identified using top hat segmentation and a sensitivity setting of 96 and minimum size area of 35 microm2. A recombinant Zika viral infection was monitored in the Cy5 channel (cells) using a 2 microm collar dilation from the nuclear bitmap. mCherry objects with an average nuclear RFU intensity above 450 (3 stdev above mean negative control wells) were considered "mcherry positive" and data was analyzed by percent infection rate.

| SMILES | activity change, negative = inhibition | Potency |
| --- | --- | --- |
| CC(C)=CCc1c2c(c3occ(-c4ccc(O)c(O)c4)c(=O)c3c1O)C=CC(C)(C)O2 | -39% | – |
| Nc1ccn([C@@H]2O[C@H](CO)[C@@H](O)C2(F)F)c(=O)n1 | -78.4% | – |
| O=C1NC(=O)/C(=C/c2ccc3c(c2)OC(F)(F)O3)S1 | 0.686% | – |
| Cc1ccc(-n2[nH]c(C)c(N=Nc3cccc(-c4cccc(C(=O)O)c4)c3O)c2=O)cc1C | 539% | – |
| COc1cccc(-n2nc(C(=O)O)cc2-c2ccc(C3CCCCC3)c(Cl)c2)c1 | – | 25.1 µM (active) |
| CC1(C)CCC(CN2CCN(c3ccc(C(=O)NS(=O)(=O)c4ccc(NCC5CCOCC5)c([N+](=O)[O-])c4)c(Oc4cnc5[nH]ccc5c4)c3)CC2)=C(c2ccc(Cl)cc2)C1 | 288% | – |
| CC(C)c1ccc2c(c1)c(SC(C)(C)C)c(CC(C)(C)C(=O)O)n2Cc1ccc(Cl)cc1 | -24.6% | – |
| CC(C)c1onc(-c2c(Cl)cccc2Cl)c1COc1ccc(/C=C/c2cccc(C(=O)O)c2)c(Cl)c1 | – | 25.1 µM (active) |
| O=C(Nc1ccc([N+](=O)[O-])cc1Cl)c1cc(Cl)ccc1O | -81.4% | – |
| Oc1cccc(-c2c3nc(c(-c4cccc(O)c4)c4ccc([nH]4)c(-c4cccc(O)c4)c4nc(c(-c5cccc(O)c5)c5ccc2[nH]5)CC4)C=C3)c1 | – | 7.08 µM (active) |
| CC[C@H](C)[C@H]1O[C@]2(CC[C@@H]1C)C[C@@H]1C[C@@H](C/C=C(\C)[C@@H](O[C@H]3C[C@H](OC)[C@@H](O[C@H]4C[C@H](OC)[C@@H](O)[C@H](C)O4)[C@H](C)O3)[C@@H](C)/C=C/C=C3\CO[C@@H]4[C@H](O)C(C)=C[C@@H](C(=O)O1)[C@]34O)O2 | 3.23% | – |
| COc1cc2c(c(O)c1OC/C=C(\C)CC/C=C(/C)CCC=C(C)C)CN(C(CCC(=O)O)C(=O)O)C2=O (centres undefined) | -21.6% [at 16.3 µM] | – |
| Cc1cc(C(C#N)c2ccc(Cl)cc2)c(Cl)cc1NC(=O)c1cc(I)cc(I)c1O (centres undefined) | -28.4% | – |
| COc1ccc(NS(=O)(=O)c2ccc(NS(=O)(=O)c3ccc4c(c3)OCCO4)cc2)cc1 | -5.78% | – |
| CC(C)c1cc(C(C)C)c(CC(=O)NS(=O)(=O)Oc2c(C(C)C)cccc2C(C)C)c(C(C)C)c1 | -70.7% | – |
| Cc1cc(NC(=O)c2ccc(Cl)c(Cl)c2)ccc1-c1cc2ccccc2oc1=O | 33.7% | – |
| COc1c(C)c2c(c(O)c1C/C=C(\C)CCC(=O)O)C(=O)OC2 | -80.8% | – |
| N#CC1C(=O)Nc2scc(-c3ccc(-c4ccccc4O)cc3)c2C1=O (centres undefined) | -51% | – |
| CN(Cc1ccc(C(=O)O)cc1)c1ccc(OCc2c(-c3c(Cl)cccc3Cl)noc2C2CC2)nc1C(F)(F)F | – | 14.1 µM (active) |
| Nc1ncnc2c([C@@H]3N[C@H](CO)[C@@H](O)[C@H]3O)c[nH]c12 | – | 14.1 µM (active) |
| Cc1cc2c(C(C)C)c(O)c(O)c(C=O)c2c(O)c1-c1c(C)cc2c(C(C)C)c(O)c(O)c(C=O)c2c1O | -104% | – |
| Oc1cc2ccccc2c2ccccc12 | 8.44% [at 65.2 µM] | – |
| CC1=C(C(=O)OCc2ccccc2)C(c2ccc(-c3ccccc3)cc2)NC(=O)N1CCCCCC(=O)O (centres undefined) | -69.4% | – |
| Cc1cccc(C)c1NS(=O)(=O)c1ccc(NS(=O)(=O)c2ccc3c(c2)OCCO3)cc1 | – | 3.55 µM (active) |
